Experiment [1] is described as follows: small molecules captured by biotinylated probe aFSTL3 – biochemical, small-molecule microarray, fluorescence 635/667, stem cell growth factor project, primary screen (AID 1064).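 Further: measures binding of the biotinylated anti-FSTL3 antibody to printed compounds.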 Particulars: higher = more signal.
Experiment [2] is described as follows: binders from COS7 lysate, DM2A8 probe, primary screen, torsin A project, cell lysate, small-molecule microarray, fluorescence 635/667 (AID 1065). Particulars: higher = more signal, COS7 lysate expressing mutant human TOR1A.
Experiment [3] can be described thus: small molecules captured by biotinylated probe aFGF2 – biochemical, small-molecule microarray, fluorescence 635/667, stem cell growth factor project, primary screen (AID 1067).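 Further: measures binding of biotinylated aFGF2 protein to printed compounds on slides; z-score merges feature fluorescence and signal-to-noise across triplicate slides.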 The note with it: higher = more signal.
Experiment [4] in a line: small molecules captured by biotinylated probe aFGF10 – biochemical, small-molecule microarray, fluorescence 635/667, stem cell growth factor project, primary screen (AID 1071).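 Further: score merges 667 nm spot intensity and signal to noise from triplicate slides.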 Particulars: higher = more signal.
In experiment [5] the target is Neurogenic locus notch homolog protein 2 (Homo sapiens) (UniProt Q04721). Put plainly: small molecules binding Notch2 protein – biochemical, small-molecule microarray, 635 nm fluorescence, stem cell growth factors, primary screen (AID 1073). Particulars: higher = more signal.
Experiment [6] addresses Pro-neuregulin-1, membrane-bound isoform (Homo sapiens) (UniProt Q02297). Put plainly: small molecules binding neuregulin-1 protein – biochemical, small-molecule microarray, fluorescence 635/667, psychiatric disease protein project, primary screen (AID 1075).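 Further: score combines 667 nm spot fluorescence with signal to noise.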 The note with it: NRG1 binding, 635 nm fluorescence, higher = more signal.
The test system of experiment [7] is Neuregulin-1 EGF-like domain. Nature of the experiment: small molecules binding NRG1 EGF domain – biochemical, small-molecule microarray, 635 nm fluorescence, primary screen (AID 1081).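 Further: binding of the protein to compounds printed on small-molecule microarray slides.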 Particulars: higher = more signal.
Experiment [8] is described as follows: FRG1 expression reporter modulators in myotubes – cell-based, C2C12 myotubes, firefly/Renilla luciferase, luminescence, FRG1 inhibition for FSHD, primary screen (AID 1084). The note with it: FRG1 promoter luciferase, higher = more signal, called active from +8 up or from −8 down.
Experiment [9] can be described thus: small molecules captured by biotinylated probe aFST – biochemical, small-molecule microarray, fluorescence 635/667, stem cell growth factor project, primary screen (AID 1086).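 Further: score merges 667 nm fluorescence with signal-to-noise of each printed compound spot.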 The note with it: higher = more signal.
Experiment [10] is described as follows: binders of probe aHhip on microarray, primary screen, stem cell growth factor project, biochemical, small-molecule microarray, fluorescence 635/667 (AID 1087).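 Further: score merges spot fluorescence at 667nm with spot signal to noise ratio.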 The note with it: higher = more signal.
Experiment [11] deals with PRMT1 (protein arginine N-methyltransferase 1). Put plainly: small molecules binding arginine methyltransferase PRMT1 – biochemical, small-molecule microarray, 635 nm fluorescence, primary screen (AID 1088).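 Further: binding of Prmt1 protein to compounds spotted on small-molecule microarray slides.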 Particulars: higher = more signal.
The nature of experiment [12]: growth effects on S. cerevisiae YJM789 – YJM789 clinical isolate, OD600, 24 h, basal, primary screen (AID 1089).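 Further: growth of clinical yeast isolate S. cerevisiae YJM 789 seeded 1000 cells per well; test concentration not given here.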 The note with it: higher = more signal, called active from +8 up or from −8 down.
Experiment [13] is described as follows: S. pombe growth modifiers, basal conditions – strain 972, OD600, 24 h, no modulator, primary screen (AID 1090).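 Further: basal condition with compound alone and no growth modifier present; test concentration not given here.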 Particulars: S. pombe 972 growth, higher = more signal, called active from +8 up or from −8 down.
A short description of experiment [14]: budding yeast growth modifiers under rapamycin – strain BY4716, OD600, 96 h, primary screen (AID 1091). Further: test concentration not given here. The note with it: S. cerevisiae BY4716 + rapamycin, higher = more signal, called active from +8 up or from −8 down.
Experiment [15] addresses Torsin-1A-interacting protein 2 (Homo sapiens) (UniProt Q8NFQ8). Nature of the experiment: small molecules binding lysate-expressed LULL1 – cell lysate, human LULL1 lysate, 635/667 nm fluorescence, primary screen (AID 1092).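 Further: score merges per-feature 667 nm fluorescence with signal-to-noise.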 The note with it: small-molecule microarray, hLULL1 lysate binding, 635 nm fluorescence; higher = more signal.
The nature of experiment [16]: optical density change of DRC41 E. coli – strain DRC41, OD650, 24 h, E. coli filamentation project, primary screen (AID 1093).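 Further: MC1000 strain lacking acrAB efflux and sulA so SOS filamentation is blocked; test concentration not given here.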 Particulars: E. coli DRC41 growth, higher = more signal, called active from +8 up or from −8 down.
Experiment [17] in a line: probe aLefty2 binding to arrayed compounds – biochemical, biotinylated probe, 635/667 nm fluorescence, primary screen (AID 1094).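 Further: score merges spot fluorescence near 667 nm with spot signal-to-noise ratio.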 Particulars: small-molecule microarray, higher = more signal.
For experiment [18], the system named is Noggin (protein binding on small-molecule microarray). Nature of the experiment: small molecules binding Noggin protein – biochemical, 635/667 nm fluorescence, primary screen (AID 1095).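 Further: score merges 667 nm feature fluorescence with signal to noise over triplicate slides.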 The note with it: 635 nm fluorescence, higher = more signal.
Experiment [19] concerns the target Neurogenic locus notch homolog protein 3 (Homo sapiens) (UniProt Q9UM47). Nature of the experiment: small molecules binding NOTCH3 protein – biochemical, 635/667 nm fluorescence, primary screen (AID 1096). Particulars: small-molecule microarray, 635 nm fluorescence, higher = more signal.
The nature of experiment [20]: probe aEGFR binding to arrayed compounds – biochemical, biotinylated probe, 635/667 nm fluorescence, primary screen (AID 1097).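 Further: probe is a biotinylated anti-EGFR antibody binding compounds printed on slides; score combines fluorescence near 667 nm and signal to noise of each spot.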 Particulars: small-molecule microarray, higher = more signal.

Five compounds from PubChem BioAssay can be followed below.

The source made the active and inactive calls.

Sequence of Neurogenic locus notch homolog protein 2 (Homo sapiens) (Q04721 whole entry, looked up, canonical isoform): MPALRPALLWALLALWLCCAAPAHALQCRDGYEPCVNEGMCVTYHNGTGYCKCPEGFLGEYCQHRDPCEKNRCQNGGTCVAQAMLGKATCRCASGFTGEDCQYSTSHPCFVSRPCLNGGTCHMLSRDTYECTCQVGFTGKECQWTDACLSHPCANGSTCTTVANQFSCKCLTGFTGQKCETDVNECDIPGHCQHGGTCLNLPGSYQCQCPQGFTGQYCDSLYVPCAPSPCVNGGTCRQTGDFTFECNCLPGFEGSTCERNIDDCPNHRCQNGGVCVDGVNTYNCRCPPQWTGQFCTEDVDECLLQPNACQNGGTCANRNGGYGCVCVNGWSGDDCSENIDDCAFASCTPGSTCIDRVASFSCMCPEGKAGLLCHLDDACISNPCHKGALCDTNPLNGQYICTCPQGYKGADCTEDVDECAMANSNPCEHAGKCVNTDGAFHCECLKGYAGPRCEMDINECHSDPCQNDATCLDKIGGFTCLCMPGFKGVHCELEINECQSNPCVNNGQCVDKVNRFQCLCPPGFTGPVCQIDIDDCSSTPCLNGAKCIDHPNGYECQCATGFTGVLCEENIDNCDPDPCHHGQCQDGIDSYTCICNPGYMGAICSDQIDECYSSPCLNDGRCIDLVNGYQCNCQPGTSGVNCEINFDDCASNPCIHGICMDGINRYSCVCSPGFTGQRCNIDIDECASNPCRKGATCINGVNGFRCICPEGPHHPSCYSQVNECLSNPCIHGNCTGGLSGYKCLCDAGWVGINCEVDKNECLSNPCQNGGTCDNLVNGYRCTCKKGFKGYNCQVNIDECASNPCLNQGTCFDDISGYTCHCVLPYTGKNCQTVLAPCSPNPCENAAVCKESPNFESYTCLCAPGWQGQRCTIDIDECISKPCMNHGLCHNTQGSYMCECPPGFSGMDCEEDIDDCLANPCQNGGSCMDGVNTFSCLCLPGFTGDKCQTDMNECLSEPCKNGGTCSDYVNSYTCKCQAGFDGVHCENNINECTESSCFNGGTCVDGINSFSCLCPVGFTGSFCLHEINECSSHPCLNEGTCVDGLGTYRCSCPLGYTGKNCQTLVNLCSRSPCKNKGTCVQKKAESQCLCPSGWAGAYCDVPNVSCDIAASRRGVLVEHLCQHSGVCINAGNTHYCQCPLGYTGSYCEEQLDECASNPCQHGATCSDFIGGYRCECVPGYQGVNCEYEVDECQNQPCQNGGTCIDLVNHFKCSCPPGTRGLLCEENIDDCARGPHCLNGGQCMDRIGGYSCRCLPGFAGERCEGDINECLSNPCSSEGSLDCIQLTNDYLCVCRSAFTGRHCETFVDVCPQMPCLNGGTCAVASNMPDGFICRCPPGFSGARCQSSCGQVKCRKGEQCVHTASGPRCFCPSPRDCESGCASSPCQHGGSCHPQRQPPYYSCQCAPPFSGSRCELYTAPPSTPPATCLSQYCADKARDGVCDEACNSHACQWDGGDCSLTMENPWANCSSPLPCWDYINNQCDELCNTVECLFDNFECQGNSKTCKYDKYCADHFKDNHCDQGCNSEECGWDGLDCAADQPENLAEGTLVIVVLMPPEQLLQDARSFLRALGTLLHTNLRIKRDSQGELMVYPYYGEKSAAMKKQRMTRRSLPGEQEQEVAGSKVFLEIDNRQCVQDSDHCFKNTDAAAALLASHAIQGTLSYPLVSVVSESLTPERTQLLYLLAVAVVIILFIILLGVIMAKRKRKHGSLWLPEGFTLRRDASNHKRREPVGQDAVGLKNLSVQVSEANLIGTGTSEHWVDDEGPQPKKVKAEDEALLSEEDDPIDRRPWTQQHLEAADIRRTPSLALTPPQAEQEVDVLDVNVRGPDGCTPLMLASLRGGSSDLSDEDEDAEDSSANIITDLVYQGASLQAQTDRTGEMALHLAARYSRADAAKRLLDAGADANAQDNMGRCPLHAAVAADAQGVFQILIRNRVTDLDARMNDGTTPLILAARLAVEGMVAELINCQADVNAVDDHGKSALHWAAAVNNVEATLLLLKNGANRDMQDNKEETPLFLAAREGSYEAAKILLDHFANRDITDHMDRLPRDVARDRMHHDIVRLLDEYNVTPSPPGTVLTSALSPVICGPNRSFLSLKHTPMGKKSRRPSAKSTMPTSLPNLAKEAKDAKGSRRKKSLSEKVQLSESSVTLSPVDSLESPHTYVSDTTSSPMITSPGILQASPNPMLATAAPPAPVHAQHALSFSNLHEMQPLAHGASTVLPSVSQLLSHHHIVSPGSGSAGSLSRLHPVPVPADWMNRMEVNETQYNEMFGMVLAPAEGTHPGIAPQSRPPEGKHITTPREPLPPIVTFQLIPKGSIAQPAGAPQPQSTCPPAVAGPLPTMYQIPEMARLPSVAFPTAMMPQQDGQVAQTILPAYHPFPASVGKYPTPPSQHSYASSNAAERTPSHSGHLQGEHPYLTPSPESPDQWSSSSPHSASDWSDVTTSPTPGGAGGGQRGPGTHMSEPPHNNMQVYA
Sequence of Neurogenic locus notch homolog protein 3 (Homo sapiens) (Q9UM47 whole entry, looked up): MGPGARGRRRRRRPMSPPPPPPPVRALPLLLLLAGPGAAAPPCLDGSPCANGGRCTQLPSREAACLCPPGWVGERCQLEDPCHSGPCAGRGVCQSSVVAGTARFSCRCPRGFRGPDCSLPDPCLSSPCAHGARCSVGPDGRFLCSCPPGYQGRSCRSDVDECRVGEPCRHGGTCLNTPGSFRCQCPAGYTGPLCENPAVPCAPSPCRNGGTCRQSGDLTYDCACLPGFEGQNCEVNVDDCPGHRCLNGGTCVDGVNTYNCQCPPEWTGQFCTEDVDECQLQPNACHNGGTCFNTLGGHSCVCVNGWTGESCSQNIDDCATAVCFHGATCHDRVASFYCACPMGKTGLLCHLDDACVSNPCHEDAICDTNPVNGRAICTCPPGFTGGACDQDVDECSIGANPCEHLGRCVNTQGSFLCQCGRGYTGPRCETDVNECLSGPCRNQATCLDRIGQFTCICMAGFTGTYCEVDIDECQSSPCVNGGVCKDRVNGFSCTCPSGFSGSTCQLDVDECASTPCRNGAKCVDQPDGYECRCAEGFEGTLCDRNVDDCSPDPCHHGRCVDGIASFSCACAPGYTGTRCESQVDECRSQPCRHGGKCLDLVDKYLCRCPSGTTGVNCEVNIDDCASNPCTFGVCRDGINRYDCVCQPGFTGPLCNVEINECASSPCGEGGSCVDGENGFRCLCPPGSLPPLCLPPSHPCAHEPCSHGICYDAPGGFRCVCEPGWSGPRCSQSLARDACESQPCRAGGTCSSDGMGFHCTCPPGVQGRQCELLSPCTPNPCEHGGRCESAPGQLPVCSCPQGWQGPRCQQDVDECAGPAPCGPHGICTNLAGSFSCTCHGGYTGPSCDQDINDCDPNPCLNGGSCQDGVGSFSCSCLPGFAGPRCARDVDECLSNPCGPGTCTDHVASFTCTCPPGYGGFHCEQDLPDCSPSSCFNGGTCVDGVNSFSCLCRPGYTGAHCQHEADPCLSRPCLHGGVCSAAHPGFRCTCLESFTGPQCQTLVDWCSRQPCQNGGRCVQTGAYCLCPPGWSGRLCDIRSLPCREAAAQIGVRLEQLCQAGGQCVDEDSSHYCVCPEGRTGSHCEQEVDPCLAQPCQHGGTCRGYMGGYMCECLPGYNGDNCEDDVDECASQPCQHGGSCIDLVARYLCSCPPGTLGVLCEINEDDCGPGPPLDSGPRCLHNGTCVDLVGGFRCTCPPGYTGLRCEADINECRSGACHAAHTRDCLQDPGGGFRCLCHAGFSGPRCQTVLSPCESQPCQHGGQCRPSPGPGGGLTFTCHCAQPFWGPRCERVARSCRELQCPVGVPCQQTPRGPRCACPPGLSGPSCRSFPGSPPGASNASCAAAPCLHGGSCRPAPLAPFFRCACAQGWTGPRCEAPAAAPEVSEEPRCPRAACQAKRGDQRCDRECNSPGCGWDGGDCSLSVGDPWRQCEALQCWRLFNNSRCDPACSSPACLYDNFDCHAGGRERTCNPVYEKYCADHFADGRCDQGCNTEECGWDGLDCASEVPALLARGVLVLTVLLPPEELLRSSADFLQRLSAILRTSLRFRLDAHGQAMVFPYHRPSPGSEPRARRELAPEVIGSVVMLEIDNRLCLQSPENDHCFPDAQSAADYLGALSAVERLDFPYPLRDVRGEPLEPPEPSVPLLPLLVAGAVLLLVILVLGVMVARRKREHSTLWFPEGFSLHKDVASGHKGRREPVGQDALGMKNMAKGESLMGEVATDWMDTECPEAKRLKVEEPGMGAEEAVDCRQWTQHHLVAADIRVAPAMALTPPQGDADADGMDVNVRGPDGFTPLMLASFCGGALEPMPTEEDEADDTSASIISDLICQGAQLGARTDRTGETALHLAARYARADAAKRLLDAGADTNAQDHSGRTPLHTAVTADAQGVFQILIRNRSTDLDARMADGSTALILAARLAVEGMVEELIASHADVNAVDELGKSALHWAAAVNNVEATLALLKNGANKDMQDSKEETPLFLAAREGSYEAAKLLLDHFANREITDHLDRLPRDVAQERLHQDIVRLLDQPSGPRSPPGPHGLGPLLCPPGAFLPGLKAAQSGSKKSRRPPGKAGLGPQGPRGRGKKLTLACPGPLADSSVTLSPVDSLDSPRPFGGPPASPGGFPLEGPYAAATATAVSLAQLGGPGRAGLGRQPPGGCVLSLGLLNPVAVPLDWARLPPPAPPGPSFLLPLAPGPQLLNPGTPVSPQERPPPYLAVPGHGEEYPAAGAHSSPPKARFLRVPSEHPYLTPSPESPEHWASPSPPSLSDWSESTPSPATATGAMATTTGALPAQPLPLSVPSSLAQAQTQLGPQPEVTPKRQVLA

As for `CC(CCN1CCc2nc(-c3ccccc3)c(-c3ccccc3)cc2C1)=NOC[C@@H](C)[C@H](OCc1ccccc1)C(C)C`, the composite z-score is -0.0574 in experiment [1]; -1.01 in [2]; -0.172 in [3]; -0.756 in experiment [4]; -1.63 in experiment [5]; 0.0189 in experiment [6]. Also, the composite z-score was -0.0462 in experiment [7]; -0.32 in experiment [9]; -0.206 in [10]; -0.299 in experiment [11]; 0.628 in experiment [15]; -0.195 in [17]. Further, the results for the composite z-score in experiment [18], in experiment [19] and in experiment [20] were -0.179, -2.07 and -0.25, respectively. Further, the z-score in experiment [8] was 0.764 (inactive); in experiment [12], -0.511 (inactive); in experiment [13], -1.17 (inactive); in [14], -3.43 (inactive); in [16], -0.518 (inactive).
`COCCOC(=O)N1C(=O)[C@@]2(c3cc(C#CC4(O)CCCCCC4)ccc31)[C@H](C(=O)N1CCN(c3ncccn3)CC1)[C@H]1C(=O)O[C@H](c3ccccc3)[C@H](c3ccccc3)N1[C@@H]2c1ccc(OCCO)cc1`: the composite z-score in experiment [1] was -0.266; in [2], 0.318; in [3] it was 0.192; in [4] it was 0.727; in experiment [5], 1.24; in experiment [6], 0.939. Further, the composite z-score was 1.33 in experiment [7]; 0.517 in [9]; 0.107 in experiment [10]; 1.53 in [11]; 2.61 in experiment [15]; -0.0075 in [17]. The results for the composite z-score in experiment [18], in experiment [19] and in [20] were 1.64, 1.08 and 0.0779, respectively. Moreover, the z-score was 0.401 (inactive) in experiment [8]; 2.12 (inactive) in experiment [12]; 1.35 (inactive) in [13]; 5.93 (inactive) in experiment [14]; 2.25 (inactive) in experiment [16].
On to `CC[C@@H](c1ccccc1)n1c(=O)n2n(c1=O)[C@H]1[C@H](O)[C@@H]3O[C@@H]3C(=NOCC(C)C)[C@H]1CC2`, for which the composite z-score in [1] is -0.427; in [2], 0.428; in experiment [3], -0.119; in [4], 0.0304; in experiment [5] it was 0.409; in experiment [6] it was -0.0258. Also, the composite z-score in experiment [7] was 0.493; in experiment [9], 0.0308; in experiment [10], -0.0994; in [11] it was -0.179; in [15], 0.543; in [17], -0.213. Besides, the composite z-score in [18] was 0.288; in [19], 0.586; in experiment [20], -0.0967. Moreover, the z-score is 0.0491 (inactive) in experiment [8]; 1.3 (inactive) in [12]; -0.0534 (inactive) in experiment [13]; 1.37 (inactive) in experiment [14]; 0.409 (inactive) in experiment [16].
Turning to `CC(C)(C)N1CC=CC23O[C@@H]4C=CCCOC(=O)C4[C@H]2C(=O)N(CCCCCO)[C@@H]3C1=O` (stereo not given in full), the composite z-score was -0.0873 in [1]; 1.48 in experiment [2]; -0.183 in [3]; 0.448 in [4]; 0.366 in [5]; -0.0196 in [6]. Also, the composite z-score is 1.28 in [7]; -0.443 in experiment [9]; 0.0156 in [10]; 0.937 in experiment [11]; 1.74 in experiment [15]; -0.13 in [17]. Moreover, the results for the composite z-score in [18], in experiment [19] and in experiment [20] were 0.304, 0.0136 and 0.0912, respectively. Moreover, the z-score in experiment [8] was -0.85 (inactive); in [12], 0.37 (inactive); in experiment [13], 0.501 (inactive); in experiment [14], -0.215 (inactive); in experiment [16], 0.261 (inactive).
Consider `COCCOC(=O)N1C(=O)[C@@]2(c3cc(C#Cc4ccc(OC)cc4)ccc31)[C@H](c1ccc(O)cc1)N1[C@H](c3ccccc3)[C@H](c3ccccc3)OC(=O)[C@H]1[C@@H]2C(N)=O`, for which the composite z-score in [1] was -0.513; in experiment [2], 0.258; in experiment [3], -0.031; in [4], 0.602; in [5] it was 1.35; in experiment [6] it was 1.17. Besides, the composite z-score in experiment [7] is 1.26; in [9], 0.674; in experiment [10], 0.291; in experiment [11] it was 1.55; in experiment [15], 2.93; in [17] it was -0.145. In addition, the composite z-score in experiment [18] came to 0.977; in [19] it was 1.1; in experiment [20], 0.0026. The z-score was 0.497 (inactive) in [8]; 0.0655 (inactive) in [12]; -0.118 (inactive) in experiment [13]; -0.0092 (inactive) in experiment [14]; 0.04 (inactive) in experiment [16].
